Data published in PubChem BioAssay (Tox21).
Records with an inconclusive call do not appear. Values without a mark were called inactive. Activity calls are given as the source filed them. Calls come from the whole dose curve; as a rule, active = well fitted activation curve with a large enough effect in the repeat runs; inconclusive = weak or mixed curves; inactive = flat fitted curve, though single readings scatter.

assay: A CellTox Green Cytotoxicity Assay to monitor cytotoxicity in HepG2 cells - 32 hour (AID 1224883); conditions: CellTox Green fluorescence; series mostly up to 76.8 µM; cytotoxicity increase: at the top concentration; note: nearly all actives have a fitted effect of over 50% in size
Description: National Center for Advancing Translational Sciences [NCATS]
NIH Chemical Genomics Center [NCGC]
U.S. Environmental Protection Agency [EPA]
National Institutes of Environmental Health Sciences [NIEHS]
National Toxicology Program [NTP]
Cell-based models are critical for drug discovery. Determining the natural cytotoxic effects resulting from test compounds is an essential research activity. A CellTox Green Cytotoxicity Assay to monitor cytotoxicity in real time of continues cell culture during 40 hours of the compound treatment was used to screen Tox21 10K library compounds in HepG2 cells. CellTox Green Cytotoxicity Assay is a nonlytic, homogeneous, biofluorescent method to measure cytotoxicity in cell culture after experimental manipulation. The assay system uses a proprietary asymmetric cyanine dye that is excluded from viable cells but preferentially stains the dead cell's DNA. […] Viable cells produce no appreciable increases in fluorescence. Therefore, the fluorescence signal produced by the binding interaction with dead cell DNA is proportional to cytotoxicity.
The mixture of HepG2 cell suspension and reagents were dispensed at 600cells/6 ul/well in 1536-well tissue culture treated black solid bottom plates using a Multidrop dispenser. After the assay plates were incubated at a 37 C/5% CO2 incubator for 5 hours, 23 nL of compounds dissolved in DMSO, positive and negative controls was transferred to the assay plate by a pintool work station. The plates were incubated at 37 C for 40 hours. The fluorescence intensity were measured at 0h, 8h, 16h, 24h, 32h and 40h time points using ViewLux plate reader during compound treatment.
% is set by controls: 0 for no effect and ±100 for the full control effect; potency is the fitted concentration of half-maximal effect.

Point of comparison: `CCCCC(CC)COC(=O)CCCCCCCCC(=O)OCC(CC)CCCC` (stereo not given), “cytotoxicity increase” value -4.68%. Against it:
- Nc1ccc(N)c2c1C(=O)c1ccccc1C2=O — lower, -29%
- CC(C)O.CC(C)O.CCOC(=O)/C=C(\C)O.CCOC(=O)/C=C(\C)O.[Ti] — higher, 7.58%
- O=[N+]([O-])c1ccc2[nH]ncc2c1 — lower, -13.6%
- CO[C@@H]1[C@H](OC(=O)/C=C/C=C/C=C/C=C/C(=O)O)CC[C@]2(CO2)[C@H]1[C@@]1(C)O[C@@H]1CC=C(C)C — higher, -3.49%
- CCc1cc(C2=C(C(=O)O)N(c3ccccc3C(F)(F)F)S(=O)(=O)c3ccccc32)cc2c1OCO2 — higher, 5.91%
- CCCCC — lower, -8.29%
- Cc1cc(C(=O)O)ccc1[N+](=O)[O-] — higher, 4.95%
- CCCCCCCCCCO[C@@H]1O[C@H](CO)[C@@H](O)[C@H](O)[C@H]1O — higher, 22.1%
- COCC(C)OC(C)=O (stereo not given) — higher, 0.541%
- CCc1c(C(=O)NN2CCCCC2)nn(-c2ccc(Cl)cc2Cl)c1-c1ccc(Br)cc1 — lower, -8.48%
- CC(C)(C)Cl — higher, 4.35%
- O=P(O)(OCc1ccccc1)OCc1ccccc1 — higher, 0.188%
- CCC(C)c1cc(C(C)(C)C)c(O)c(C(C)(C)C)c1 (stereo not given) — higher, -0.704%
- O=C(O)c1ccc(S(=O)(=O)O)cc1C(=O)O — lower, -17.2%
- Cc1oc(-c2ccccc2)nc1CCOc1cccc2c1ccn2CCC(=O)O — higher, -0.275%
- Cn1c(=O)cc(Oc2ccc(F)cc2F)c2cnc(NCC(C)(C)O)nc21 — higher, 3.89%
- O=C(OCCCCCCOC(=O)c1ccccc1)c1ccccc1 — higher, -0.406%
- c1ccc(-c2ccccn2)nc1 — lower, -12.6%
- Cc1nn(C)c(Oc2ccccc2)c1/C=N/OCc1ccc(C(=O)OC(C)(C)C)cc1 — higher, 2.26%
- O=C(O)C1(C(=O)Nc2ccc(Cl)cc2Cl)CC1 — lower, -12.2%

Point of comparison: `O=C(c1ccc(F)cc1)C1CCN(CCn2c(=S)[nH]c3ccccc3c2=O)CC1`, “cytotoxicity increase” value 17.2% [at 35.3 µM]. Against it:
- C=CCOc1ccccc1OCC(O)CNC(C)C (stereo not given) — lower, -0.554% [at 35.3 µM]
- O=C(NCCO[N+](=O)[O-])c1cccnc1 — lower, -13.9% [at 35.3 µM]
- CCCCC(=O)OCC(=O)[C@H]1[C@H](C)C[C@H]2[C@@H]3C[C@H](F)C4=CC(=O)C=C[C@]4(C)[C@@]3(F)[C@@H](O)C[C@@]21C — lower, -2.88% [at 35.3 µM]
- COc1ccnc(CS(=O)c2nc3ccc(OC(F)F)cc3[nH]2)c1OC (stereo not given) — lower, -14.2% [at 35.3 µM]
- O=C1[C@H]2CCCC[C@H]2C(=O)N1CCCCN1CCN(c2nsc3ccccc23)CC1 — lower, 5.41% [at 35.3 µM]
- C[C@H]1C[C@H]2[C@@H]3CCC4=CC(=O)C=C[C@]4(C)[C@@]3(Cl)[C@@H](O)C[C@]2(C)[C@@]1(O)C(=O)CO — lower, 1.66% [at 35.3 µM]
- CCN(CC)c1ccc(C(=C2C=CC(=[N+](CC)CC)C=C2)c2cc(S(=O)(=O)O)ccc2S(=O)(=O)[O-])cc1 — lower, -18.1% [at 35.3 µM]
- CCN(CC)CCNC(=O)c1cc(Br)c(N)cc1OC — lower, 5.39% [at 35.3 µM]
- CCO[C@H](Cc1ccc(OCCc2ccc(OS(C)(=O)=O)cc2)cc1)C(=O)O — lower, -15.7% [at 35.3 µM]
- CN1CCN(C(c2ccccc2)c2ccccc2)CC1 — lower, 14.3% [at 35.3 µM]
- OCCN1CCN(CCCN2c3ccccc3C=Cc3ccccc32)CC1 — lower, 13.8% [at 35.3 µM]
- CCC(=O)O[C@]1(C(=O)CCl)[C@@H](C)C[C@H]2[C@@H]3CCC4=CC(=O)C=C[C@]4(C)[C@@]3(F)[C@@H](O)C[C@@]21C — lower, -13.3% [at 35.3 µM]

With `CCCCCCCCCc1ccc(OCCOCCO)cc1` the Potency was 20.5 µM (active).
With `CCOC(=O)Cc1cccc2ccccc12` the Potency was 21.9 µM (active).
For `CNCCCCOc1ccccc1Cc1ccccc1`, the Potency was 21.3 µM (active).
For `Cc1oc2c(NC(=O)c3c(Cl)cccc3Cl)cccc2c1C(C)(C)O`, the Potency was 49 µM (active).
With `CN1CCC(=C2c3ccccc3Sc3ccccc32)CC1` the Potency was 23.9 µM (active).

`NC(N)=NCCC[C@H](N)C(=O)O` showed a cytotoxicity increase of -4.17% [at 6.97 µM].
